In the library only some 4.1% were active in any assay of this set; here they are far more common.
DAX1 inh-1: DAX1 (NR0B1) inhibitors, primary screen, cell-based, HEK293, Gal4-DAX1, luciferase luminescence; Nuclear receptor subfamily 0 group B member 1 (Homo sapiens), P51843; HEK293 Gal4-DAX1 luciferase reporter; inhibition, % at 6.75 µM; 340,000 tested, 0.99% active; AID 504766, 2011;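 active means inhibition above the mean over all tested compounds plus 3 SD, cut at about 4.2% in these data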;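 further: 0% = DAX1-transfected cells with DMSO and 100% = empty-vector control cells with DMSO; inhibition shows as a rise in luminescence from relieved DAX1 repression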
Target sequence (P51843 207-470 limits assumed): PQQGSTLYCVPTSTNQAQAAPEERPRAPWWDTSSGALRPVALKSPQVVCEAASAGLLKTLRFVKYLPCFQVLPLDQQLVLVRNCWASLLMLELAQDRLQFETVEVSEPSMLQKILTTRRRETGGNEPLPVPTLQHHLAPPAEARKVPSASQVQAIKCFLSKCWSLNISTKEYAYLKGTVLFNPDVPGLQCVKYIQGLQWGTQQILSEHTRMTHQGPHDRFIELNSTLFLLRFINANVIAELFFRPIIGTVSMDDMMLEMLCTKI
DAX1 inh-2: DAX1 (NR0B1) inhibitors on StAR promoter, primary screen, cell-based, luminescence, SF-1 (NR5A1), full-length DAX-1. HEK293T StAR-luciferase reporter, SF-1/DAX-1 repression relief. inhibition, % at 6.8 µM. 370,000 tested, 1.1% active;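 active means inhibition above the mean over all tested compounds plus 3 SD, cut at about 3.6% in these data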;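 further: 0% = DAX-1 cells with DMSO and 100% = cells lacking DAX-1 with DMSO; higher inhibition means more luminescence from relief of DAX-1 repression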
hgDAF12 agonist: H. glycines DAF-12 receptor agonists, primary screen, cell-based, luminescence, HEK293, GAL4 fusion, UAS-luciferase; 370,000 tested, 1.8% active; activation, % at 6.8 µM; AID 687014, 2013; HEK293 GAL4-hgDAF12 UAS-luciferase reporter, agonist luminescence; normalized to butyrate control; Nuclear hormone receptor DAF-12 (Heterodera glycines), GAL4 fusion;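 active means activation above a cutoff set at the mean of all screened compounds plus 3 SD, cut at about 10% in these data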;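 further: 0% = DMSO wells and 100% = sodium butyrate wells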
ssDAF-12 act: S. stercoralis DAF-12 nuclear receptor activators, primary screen, cell-based, luminescence, HEK293, GRIP1 co-expression, lit1-tk-luc | Nuclear hormone receptor DAF-12 (Strongyloides stercoralis) | HEK293 ssDAF-12/GRIP1 lit1-tk-luc reporter; % of 3 µM dafachronic acid response | activation, % at 6.8 µM | 370,000 tested, 1% active;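 active means activation above the mean over all tested compounds plus 3 SD, cut at about 0.9% in these data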;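 further: 0% = DMSO-only wells and 100% = 3 µM delta7-dafachronic acid wells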
hcDAF-12 act: H. contortus DAF-12 nuclear receptor activators, primary screen, cell-based, luminescence, HEK293, lit1-tk-luc reporter; HEK293 hcDAF-12 lit1-tk-luc reporter; 0% DMSO, 100% Δ7-dafachronic acid; activation, % at 6.8 µM; 370,000 tested, 1.4% active;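 active means activation above the mean of all tested compounds plus 3 SD, cut at about 5.5% in these data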;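 further: 100% = response to 3 µM Δ7-dafachronic acid high control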
Numbers without * were called inactive.

What do the screens show for `CC(=O)Nc1ccc(C(=O)OCc2ccc(F)cc2)cc1`?
DAX1 inh-1: -1; DAX1 inh-2: -1; hgDAF12 agonist: 2; ssDAF-12 act: -2; hcDAF-12 act: -1

What do the screens show for `C[C@H]1[C@@H](OC(=O)NCc2cccc(C(F)(F)F)c2)CC[C@@]23CCCN2C(=O)CCC[C@@H]13`?
hgDAF12 agonist: 4; ssDAF-12 act: -2; hcDAF-12 act: 1

Results for O=C(CSc1nccc(=O)[nH]1)Nc1ccc2c(c1)OCCO2 ?
DAX1 inh-1: 4.8*; DAX1 inh-2: 1; hgDAF12 agonist: 11*; ssDAF-12 act: 0; hcDAF-12 act: 2

What do the screens show for `Cc1ccc(S(=O)(=O)Nc2ccc(-c3nnc(SCc4ccccc4Cl)o3)cc2)cc1`?
DAX1 inh-1: 0; DAX1 inh-2: 0; hgDAF12 agonist: 0; ssDAF-12 act: -1; hcDAF-12 act: -1

What do the screens show for `CCNC(=O)Nc1ccc(-n2nc(C)c(C(=O)OCC)c2C)nc1`?
DAX1 inh-1: 4.8*; DAX1 inh-2: 0; hgDAF12 agonist: -1; ssDAF-12 act: -1; hcDAF-12 act: 1

Results for CCN1CCN(c2ccc(S(=O)(=O)N3CCOCC3)cc2NC(=O)c2cccc([N+](=O)[O-])c2)CC1 ?
DAX1 inh-1: 1; DAX1 inh-2: 0; hgDAF12 agonist: 3; ssDAF-12 act: 1.1*; hcDAF-12 act: 1

What do the screens show for `CN(/C=C/C(=C\C=[N+](C)c1ccccc1)OCCCS(=O)(=O)[O-])c1ccccc1`?
DAX1 inh-1: 0; DAX1 inh-2: 0; hgDAF12 agonist: -3; ssDAF-12 act: 1; hcDAF-12 act: 5.6*

How did Cc1ccc(NC(=S)NNC(=O)CSc2nnc(-c3ccc(C)cc3)n2C2CCCCC2)cc1 do in these assays?
DAX1 inh-2: -1; hgDAF12 agonist: 0; ssDAF-12 act: -1; hcDAF-12 act: -4

How did COc1cccc(CNc2nc3cc(-c4ccccc4C)sc3c(=O)n2C)c1 do in these assays?
DAX1 inh-2: -1; hgDAF12 agonist: -3; ssDAF-12 act: -1; hcDAF-12 act: -1

How did CC(=O)c1ccc(NC(=O)CN2c3cccc4cccc(c34)S2(=O)=O)cc1 do in these assays?
DAX1 inh-1: 6.0*; DAX1 inh-2: -3; hgDAF12 agonist: 4; ssDAF-12 act: -1; hcDAF-12 act: 2

How did Cc1c(C(=O)OCC(C)(C)CN(C)C)oc2ccccc12 do in these assays?
DAX1 inh-1: 2; DAX1 inh-2: 4.0*; hgDAF12 agonist: 7; ssDAF-12 act: -1; hcDAF-12 act: 0

Results for CC(C)(C)N1Cc2nnn(Cc3ccccc3)c2-c2cc(N3CCCC3)ccc2S1(=O)=O ?
DAX1 inh-2: -1; hgDAF12 agonist: -1; ssDAF-12 act: -1; hcDAF-12 act: -2

What do the screens show for `Cc1cccc(CNc2ncnc3ccc(-c4ccoc4)cc23)c1`?
DAX1 inh-1: 1; DAX1 inh-2: 0; hgDAF12 agonist: 2; ssDAF-12 act: -1; hcDAF-12 act: -2

What do the screens show for `O=C(Nc1cccnc1)c1ccc(C(=O)Nc2cccnc2)cc1`?
DAX1 inh-1: 1; DAX1 inh-2: 0; hgDAF12 agonist: 0; ssDAF-12 act: -1; hcDAF-12 act: 0

What do the screens show for `Cc1cccc2sc(NC(=O)c3ccc(Cl)s3)nc12`?
DAX1 inh-1: 1; DAX1 inh-2: 0; hgDAF12 agonist: 5; ssDAF-12 act: 1.1*; hcDAF-12 act: 2

What do the screens show for `COc1cccc(C(=O)NOCc2ccccc2)c1OC`?
DAX1 inh-1: 1; DAX1 inh-2: 4.4*; hgDAF12 agonist: 10; ssDAF-12 act: 1; hcDAF-12 act: 3

How did CCOC(=O)N(Cc1ccccc1)Cc1ccc(C(=O)N[C@@H](Cc2ccccc2)C(=O)O)cc1 do in these assays?
DAX1 inh-1: 6.5*; DAX1 inh-2: 0; hgDAF12 agonist: 2; ssDAF-12 act: -2; hcDAF-12 act: -1

How did COCCNC(=O)C(c1ccc(Cl)cc1)N(Cc1ccco1)C(=O)CCC(=O)Nc1ccccn1 (stereo unspecified) do in these assays?
DAX1 inh-1: 8.8*; DAX1 inh-2: 0; hgDAF12 agonist: 3; ssDAF-12 act: -1; hcDAF-12 act: 2

What do the screens show for `CC(C)(C)c1ccc(C(=O)NCCN2CCCC2)cc1`?
DAX1 inh-1: 1; DAX1 inh-2: 0; hgDAF12 agonist: 2; ssDAF-12 act: 1.1*; hcDAF-12 act: 1

Screening results from PubChem BioAssay.
